Out of some 2,400 compounds screened, about 700 (29%) were called active. The list is a sample of the results. A number with no mark means an inactive call.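 The calls were made as follows: active = inhibition of at least 50%; inactive = the rest.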

In this assay the target is G-protein coupled receptor 183 (Homo sapiens) (UniProt P32249). The experiment in a line: EBI2 antagonist hit retest, beta-arrestin, confirmation, cell-based, single concentration, luminescence, 7a,25-OHC stimulation (AID 651997). The following applies: 7a,25-OHC antagonism, at 5 µM, hits give high values.
G-protein coupled receptor 183 (Homo sapiens), sequence (P32249 whole entry, looked up): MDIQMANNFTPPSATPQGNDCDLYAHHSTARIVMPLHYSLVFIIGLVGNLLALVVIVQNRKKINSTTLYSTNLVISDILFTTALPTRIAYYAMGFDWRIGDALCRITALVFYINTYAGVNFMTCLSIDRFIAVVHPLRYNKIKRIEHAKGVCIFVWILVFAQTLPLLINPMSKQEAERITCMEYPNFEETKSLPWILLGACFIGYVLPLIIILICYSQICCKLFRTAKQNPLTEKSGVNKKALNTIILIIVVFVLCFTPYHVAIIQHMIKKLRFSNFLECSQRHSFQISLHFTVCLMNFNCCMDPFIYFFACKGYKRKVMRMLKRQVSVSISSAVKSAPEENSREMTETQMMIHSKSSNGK
For the compound `CCOc1ccc(CN(Cc2ccco2)S(=O)(=O)c2ccc(-n3cnnn3)c(OC)c2)cc1`, the inhibition was 24.7%.
Take `O=C(Nc1ccc(S(=O)(=O)N2CCCCC2)cc1)C1CC(=O)N(c2ccc(F)cc2)C1` (configuration not stated): the inhibition was 17.5%.
`COc1ccc(-c2cn(-c3ccc(OC)cc3)c(=S)[nH]2)cc1`: the inhibition is 68% (active).
`COc1ccc(OC)c(C(=O)c2coc3ccc(O)c(CN4CCOCC4)c23)c1`: the inhibition was 22.3%.
Then `Cc1ccc(S(=O)(=O)NCCNC(C)c2ccc(Br)cc2)cc1` (configuration not stated), with 9.45%; and `O=C(/C=C/c1ccc(Cl)cc1)N1CCN(c2ccccc2[N+](=O)[O-])CC1`, with 88.6% (active); and `COc1cccc(-c2cc(C(=O)N3CCN(c4ccccc4OC)CC3)no2)c1`, with 42.9%.
On to `Cc1cccc(-n2c(O)c(C=Nc3ccccc3N)c(=O)[nH]c2=O)c1`, for which the inhibition is 13.2%.
For the compound `Cc1cs/c(=N\N=C\c2ccc(O)cc2)n1Cc1ccco1`, the inhibition is 34.7%.
With `Cc1ccc(-c2nn(-c3ccccc3)cc2/C=C/C(=O)Nc2cccc(S(N)(=O)=O)c2)cc1`, the inhibition was 25.3%.
As to `Cc1cccc(N2CCN(C(=O)c3cc4c(=O)[nH]c5ccccc5c4n3C)CC2)c1C`, the inhibition was 75.1% (active).
For `Cc1cccc(C)c1-n1nnnc1C(CCc1ccccc1)N1CCN(C/C=C/c2ccccc2)CC1` (configuration not stated), the inhibition was 8.65%.
With `O=C(Nc1ncc2c(n1)CC(c1ccco1)CC2=O)c1ccc(Cl)cc1` (configuration not stated), the inhibition is 10.5%.
With `COc1ccc([C@H]2CC(=O)C=C(c3ccc(C)cc3)C2)cc1`, the inhibition was 56.3% (active).
For `O=C(COc1ccc2c(c1)CCC2)N1CCN(c2ccc(F)cc2)CC1`, the inhibition was 25%.
Take `COc1cccc(NC(=O)Cn2c3ccccc3c3nc4n(c(=O)c32)CCS4)c1`: the inhibition is 30.1%.
Regarding `COc1ccc(-n2c(Cc3cccn3C)nnc2SCC(=O)Nc2cc(C)cc(C)c2)cc1`, the inhibition is 7.81%.
For `Cc1ccc(N2CC(C(=O)Nc3ccc(S(=O)(=O)N4CCCC4)cc3)CC2=O)cc1C` (configuration not stated), the inhibition is 34.7%.
The value for `CCCC1CCC(=NNC(=S)NCCc2ccccc2)CC1` (configuration not stated) was 23.4%; that for `COc1ccccc1N1CCN(C(=O)c2cc(=O)c3cc(C)ccc3o2)CC1` was 76% (active); that for `O=c1[nH]c(CN2CCN(S(=O)(=O)c3ccc4c(c3)OCCO4)CC2)nc2sc3c(c12)CCCC3` was 27.9%.
For `COc1ccc2cc(C3=CC(=O)C[C@H](c4ccc5c(c4)OCO5)C3)ccc2c1`, the inhibition was 51.4% (active).
The value for `CC(=O)c1nn(-c2ccc(C)cc2)cc1C(=O)c1cccc(Br)c1` was 45.6%; that for `CN1CCc2ccccc2C1Cc1ccccc1NC(=O)c1sc2ccccc2c1Cl` (configuration not stated) was 14%; that for `Cc1ccc2oc(=O)c3cnn(CC(=O)N4CCCCCC4)c3c2c1` was 31%.
As to `Cc1ccc(OCC(=O)N2CCN(C(=O)c3cccnc3)CC2)cc1`, the inhibition was 17.6%.
In the case of `CN(Cc1ccc(F)cc1)C(=O)COc1ccc2ccccc2c1`, the inhibition is 84% (active).
Regarding `CCCCN=C1C([N+](=O)[O-])=CC=C2C1=NC1(CCCCC1)N2O`, the inhibition is 38.6%.
As to `Fc1ccccc1/C=N/Nc1cc(N2CCCCC2)ncn1`, the inhibition is 55% (active).
`O=C(/C=C/c1cccc(C(F)(F)F)c1)N1CCN(c2ccccn2)CC1`: the inhibition is 28.2%.
Consider `O=C(c1cc(=O)c2ccccc2o1)N1CCN(c2ccccc2)CC1`, for which the inhibition is 20.1%.
Then `COc1ccc(-c2cc(NC=O)c3ncc(-c4cccc(C(=O)N(C)C)c4)n3c2)c(OC)c1`, with 23.2%.
As to `CC1(Cc2ccccc2C#N)C(=O)Nc2ccc(-c3ccc4[nH]ccc4c3)cc21` (configuration not stated), the inhibition was 31.6%.
With `CCN1CCN(C(=O)CSc2ccc(C)cc2)CC1`, the inhibition was 27.6%.
Then `COc1ccc(C(C(=O)NC2CCCCC2)N(C(=O)c2snc(C(N)=O)c2N)c2ccccc2OC)cc1` (configuration not stated), with 57% (active); and `COc1ccc(/C=C/C(=O)c2ccc(OC)cc2O)cc1`, with 41.6%; and `O=C(NNC(=O)c1ccc2ccccc2c1)c1ccc(Cl)cc1`, with 26.7%.
Consider `CC(C)N(Cc1ccccc1)C(=S)Nc1ccc(OC(F)F)cc1`, for which the inhibition is 24.2%.
`O=C(c1cc2ccccc2s1)N1CCN(c2ccccn2)CC1`: the inhibition was 55.7% (active).
On to `Cc1ccc2oc(=O)c3cnn(CC(=O)N(Cc4ccco4)C4CCCCC4)c3c2c1`, for which the inhibition is 76.3% (active).
For the compound `O=C(CCNS(=O)(=O)c1ccccc1)NCCSc1ccc(Br)cc1`, the inhibition is 12.7%.
The value for `O=C(/C=C/c1cccc([N+](=O)[O-])c1)N1CCN(Cc2ccccc2)CC1` was 29.4%; that for `O=C(COc1ccc(Cl)cc1)N1CCN(S(=O)(=O)c2ccc(Cl)cc2)CC1` was 72.8% (active); that for `COc1ccc(OCC(=O)N2CCN(C(=O)COc3ccccc3)CC2)cc1` was 24.9%.
As to `CCN(CC(=O)NCc1cccs1)C(=O)/C=C/c1ccc(C)cc1`, the inhibition is 85.2% (active).
As to `CCC1Nc2ncnc(N3CCN(c4ccccc4)CC3)c2N(Cc2ccc(Cl)cc2)C1=O` (configuration not stated), the inhibition was 86.9% (active).
For `Cc1cc(Cl)c2oc(C(=O)N3CCC(O)(c4ccccc4)CC3)c(C)c2c1`, the inhibition is 43.3%.
Consider `Cc1nc(-c2ccccc2)sc1C(=O)/C=C/c1ccccc1`, for which the inhibition is 52.2% (active).
Regarding `COc1ccccc1N1CCN(C(=O)c2cc(-c3ccc(Br)cc3)on2)CC1`, the inhibition was 20.4%.
The value for `O=C(c1cc2ccccc2o1)N1CCN(S(=O)(=O)c2ccc(Cl)s2)CC1` was 70.7% (active).
Regarding `O=C(CCc1ccccc1)NNC(=O)COc1ccc(Cl)cc1`, the inhibition was 17.4%.
Then `COc1ccc([C@H]2CC(=O)C=C(/C=C/c3ccc(Cl)cc3)C2)cc1`, with 20.8%; and `CC(C)Cn1c(N2CCN(C(=O)/C=C/c3ccccc3)CC2)nc2ccccc21`, with 41.6%; and `COc1ccc(NC(=O)N2CCC(Cc3ccccc3)CC2)cc1`, with 55% (active).
Regarding `CCOC(=O)N1CCN(C(=O)COc2ccc(Br)cc2)CC1`, the inhibition is 75.6% (active).
In the case of `Cc1ccc(SCC(=O)N2CCN(c3ccc(F)cc3)CC2)cc1`, the inhibition is 33.8%.
In the case of `Cc1cccc(NC(=O)CN2CCN(C(=O)C3CCN(C(=O)/C=C/c4ccccc4)CC3)CC2)c1C`, the inhibition was 45%.
